RORg inh – inhibitors of mouse ROR gamma transcriptional activity; 5.4% of 310,000 active; Potency, µM (titrated, usually from 53.6 µM), inactives show at the highest dose activity change, negative = inhibition, usual class: inhibitors; P51450; Drosophila S2 Gal4-RORgamma UAS-luciferase reporter, 20 h; also: nearly all actives have a fitted effect of over 60% in size
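Stable Schneider cell line, Gal4 DNA-binding domain fused to ROR gamma, UAS-luciferase. Cmpd 1 hr RT → CuSO4 700 uM final → 20 hr RT → luciferase reagent 10 min → luminescence.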
TDP1 cell noCPT – qHTS for Inhibitors of human tyrosyl-DNA phosphodiesterase 1 (TDP1): qHTS in cells in absence of CPT | DT40 Tdp1-/- hTDP1 cells, no CPT, ATP luminescence, 48 h | 15% of 420,000 active | Potency, µM (doses to about 46.2 µM), for the others: top-dose activity change, negative = growth inhibition, actives largely listed as inhibitors; also: nearly all actives have a fitted effect of over 55% in size
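A cellular qHTS used chicken DT40 cells lacking endogenous Tdp1 but carrying stably transfected human TDP1. Compounds were applied without camptothecin, and cell growth kinetics were judged by ATP-dependent luminescence after ≥48 hr.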
TDP1 block – blocks human tyrosyl-DNA phosphodiesterase 1. Q9NUW8. recombinant TDP1, AlphaScreen DNA substrate cleavage. Potency, µM (highest dose often 130 µM), without a hit: at the highest dose activity change, negative = inhibition, actives largely listed as inhibitors. 0.28% of 350,000 active. AID 485290; also: nearly all actives have a fitted effect of over 40% in size
Target sequence (Q9NUW8 whole entry, looked up): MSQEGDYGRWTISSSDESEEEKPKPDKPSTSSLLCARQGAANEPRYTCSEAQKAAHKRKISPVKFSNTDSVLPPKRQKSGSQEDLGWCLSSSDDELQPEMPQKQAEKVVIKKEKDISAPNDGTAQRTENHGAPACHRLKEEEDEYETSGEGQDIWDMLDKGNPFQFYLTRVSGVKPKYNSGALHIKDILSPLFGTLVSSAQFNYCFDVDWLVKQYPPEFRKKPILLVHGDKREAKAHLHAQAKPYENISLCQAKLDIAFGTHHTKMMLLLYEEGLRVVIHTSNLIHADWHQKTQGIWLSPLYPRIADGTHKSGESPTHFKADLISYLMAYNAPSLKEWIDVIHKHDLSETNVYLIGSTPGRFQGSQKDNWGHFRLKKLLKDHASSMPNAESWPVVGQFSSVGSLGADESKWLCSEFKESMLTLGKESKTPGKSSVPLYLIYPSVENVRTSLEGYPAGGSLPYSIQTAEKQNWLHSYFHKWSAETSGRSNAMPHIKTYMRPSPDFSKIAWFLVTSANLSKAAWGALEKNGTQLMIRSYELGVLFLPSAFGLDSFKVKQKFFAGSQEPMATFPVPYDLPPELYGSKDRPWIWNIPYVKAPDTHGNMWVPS
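Compounds were preincubated with Tdp1 (1 nM final) for 15 min at room temperature before substrate (15 nM final) started a 5 min reaction; beads (10 ug/ml final) were then added for 10 min before AlphaScreen detection.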
Gal4-VP16 FLuc – Gal4-VP16 reporter inhibition counter-screen; 3.5% of 310,000 active; AID 2546; Drosophila S2 Gal4-VP16 UAS-luciferase, luminescence, 20 h; Potency, µM (series often up to 53.6 µM), for the others: at the top dose activity, negative = inhibition, actives largely listed as inhibitors;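 also: Gal4-VP16 expression switched on by copper sulfate through the metallothionein promoter; nearly all actives have a fitted effect of over 50% in size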
DT40 TDP1 CPT – growth inhibition of DT40 Tdp1-/-;hTDP1 cells with camptothecin (screen for TDP1 inhibitors). chicken DT40 Tdp1-/-;hTDP1 cells + 20 nM CPT, ATP luminescence, 48 h. Potency, µM (series often up to 46.2 µM), inactives show at the top dose activity change, negative = growth inhibition, usual class: inhibitors. 12% of 420,000 active. AID 686979; also: nearly all actives have a fitted effect of over 55% in size
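Cell growth measured by CellTiter-Glo luminescence after a minimum 48 h, 37 C compound exposure with 20 nM CPT in Tdp1-knockout DT40 cells stably expressing hTDP1, seeded 400/well; qHTS titration format.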
The depositor's hits bear a star; [ ] = dose if it differs, or a comment. Hits are enriched below; roughly 19% of the tested compounds scored in any of these assays. Calls follow the shape of the dose curve; as a rule, active = well fitted curve in the direction sought with a large enough effect; inconclusive = small, poorly fitted or top-dose-only effect, or another doubt; inactive = no such curve, though single readings can be large; an effect the other way counts as inactive or inconclusive. % is scaled to controls: 0 for no effect and ±100 for the full control effect; potency is read from the fitted curve at half-maximal effect.

What do the screens show for `Cc1ccc(C(=O)N/N=C2\CCSC2)cc1[N+](=O)[O-]`?
RORg inh: 10µM*; TDP1 cell noCPT: -2%; TDP1 block: 3%; Gal4-VP16 FLuc: inconclusive; DT40 TDP1 CPT: -17%

Results for CCc1ccc(NC(=O)N(CCN2CCOCC2)Cc2ccc3c(c2)CCCN3CC)cc1 ?
RORg inh: 5%; TDP1 cell noCPT: inconclusive; TDP1 block: -4%; Gal4-VP16 FLuc: -4%; DT40 TDP1 CPT: inconclusive

Results for COc1cccc(Nc2nc(-c3sc(NC(=O)c4ccco4)nc3C)cs2)c1 ?
RORg inh: 6%; TDP1 cell noCPT: 23µM*; TDP1 block: 5%; Gal4-VP16 FLuc: -1%; DT40 TDP1 CPT: inconclusive

What do the screens show for `COc1cc(OC)c(OC)cc1CN1CCOc2ccc(CN3CCN(C(C)=O)CC3)cc2C1`?
TDP1 cell noCPT: 21µM*; DT40 TDP1 CPT: -7%[9.04 µM]

Results for CN(C(=O)CSc1nnc(-c2ccccc2)c(-c2ccccc2)n1)C1CCS(=O)(=O)C1 (centres undefined) ?
RORg inh: -11%; TDP1 cell noCPT: 21µM*; TDP1 block: 8%; Gal4-VP16 FLuc: 3%; DT40 TDP1 CPT: 16µM*

How did CCCSc1nnc2n(C)c(=O)c3c4c(sc3n12)CCC4 do in these assays?
RORg inh: inconclusive; TDP1 cell noCPT: inconclusive; TDP1 block: 6%; Gal4-VP16 FLuc: 4%; DT40 TDP1 CPT: inconclusive

Results for O=C(NCc1cccs1)c1ccccc1F ?
RORg inh: 10%; TDP1 cell noCPT: -22%; TDP1 block: 2%; Gal4-VP16 FLuc: 11%; DT40 TDP1 CPT: 6%

Results for COc1ccccc1N=Cc1c(C)c(C#N)c2[nH]c3ccccc3n2c1=O ?
RORg inh: 7%; TDP1 cell noCPT: inconclusive; TDP1 block: 5%; Gal4-VP16 FLuc: 14%; DT40 TDP1 CPT: -12%

What do the screens show for `COc1cccc(CNC(=O)C2(C)CCCN2C(=O)C(C)C)c1` (centres undefined)?
TDP1 cell noCPT: 8%; DT40 TDP1 CPT: 7%

What do the screens show for `CCn1c(SCC(=O)NC2CCCC2)nnc1-c1ccco1`?
RORg inh: 0%; TDP1 cell noCPT: -5%; Gal4-VP16 FLuc: 9%; DT40 TDP1 CPT: 3%

What do the screens show for `O=[N+]([O-])c1ccc(C2=Nn3c(Cn4nnc5ccccc54)nnc3SC2)cc1`?
RORg inh: 44%; TDP1 cell noCPT: 16µM*; Gal4-VP16 FLuc: 4%; DT40 TDP1 CPT: 21µM*

Results for COc1ccc(C(O)c2nc(-c3cc(F)cc(F)c3)cs2)cc1 (centres undefined) ?
TDP1 cell noCPT: 16µM*; DT40 TDP1 CPT: 16µM*

What do the screens show for `COCCCN1C(=O)C(CC(=O)NCCc2ccccn2)CC(C(=O)N2CCCCCC2)=C1C` (centres undefined)?
TDP1 cell noCPT: -6%; DT40 TDP1 CPT: -10%

Results for COc1ccc(-c2csc(C(O)c3ccc(F)cc3)n2)cc1OC (centres undefined) ?
TDP1 cell noCPT: -16%; DT40 TDP1 CPT: inconclusive

Results for CC1CCCCN1S(=O)(=O)c1ccc(C(=O)Nc2sc3c(c2C(N)=O)CC(C)(C)NC3(C)C)cc1 (centres undefined) ?
TDP1 cell noCPT: inconclusive; TDP1 block: 0%; DT40 TDP1 CPT: 26µM*

Results for COc1cccc(Nc2nc(CN3CCOCC3)nc3sc4c(c23)CCCC4)c1 ?
RORg inh: 10µM*; TDP1 cell noCPT: 21µM*; TDP1 block: 8%; Gal4-VP16 FLuc: inconclusive; DT40 TDP1 CPT: 16µM*

Results for CCOc1ccccc1NC(=O)c1ccc2[nH]c(C)c(C)c2c1 ?
RORg inh: -62%; TDP1 cell noCPT: 26µM*; TDP1 block: 4%; Gal4-VP16 FLuc: -24%; DT40 TDP1 CPT: inconclusive

Results for O=C(c1cc(-c2ccco2)on1)N1CCOCC1 ?
RORg inh: -6%; TDP1 cell noCPT: -6%; TDP1 block: 2%; Gal4-VP16 FLuc: -9%; DT40 TDP1 CPT: -4%

What do the screens show for `O=C(NCCN1CCOCC1)c1cnn(-c2ncc3c(n2)-c2ccccc2CC3)c1C1CC1`?
TDP1 cell noCPT: 23µM*; DT40 TDP1 CPT: 10%[9.04 µM]

What do the screens show for `CN1c2ccccc2N(C)C1(C)c1cccc2ccccc12`?
RORg inh: 21%; TDP1 cell noCPT: 3.3µM*; TDP1 block: 3%; Gal4-VP16 FLuc: inconclusive; DT40 TDP1 CPT: 5.8µM*

How did N#CC(CC(=O)c1ccc(Cl)cc1)c1ccccc1 (centres undefined) do in these assays?
TDP1 cell noCPT: -14%; DT40 TDP1 CPT: -11%

What do the screens show for `CCC1(C)CC(=O)c2c(ccc3oc(C(=O)NCc4ccccc4)c(C)c23)O1` (centres undefined)?
TDP1 cell noCPT: 16µM*; TDP1 block: 5%; DT40 TDP1 CPT: 29µM*

What do the screens show for `O=C(CCC(=O)N/N=C/c1ccccc1O)NCc1ccccc1`?
RORg inh: 20µM*; TDP1 cell noCPT: inconclusive; TDP1 block: 5%; Gal4-VP16 FLuc: -24%; DT40 TDP1 CPT: inconclusive

Results for Cc1c(C)c2c(cc(C)c3c(-c4ccc(Br)cc4)coc32)oc1=O ?
TDP1 cell noCPT: -1%; TDP1 block: 6%; DT40 TDP1 CPT: 3%

Results for C/C(=N\NC(=O)c1c(Cl)c(C)nn1C)c1cccc(NC(=O)COc2ccccc2)c1 ?
RORg inh: -11%; TDP1 cell noCPT: inconclusive; TDP1 block: 5%; Gal4-VP16 FLuc: 2%; DT40 TDP1 CPT: -29%

Results for COc1ccc(NC(=O)c2ccc(S(=O)(=O)N(C)c3ccccc3)cc2)cn1 ?
RORg inh: inconclusive; TDP1 cell noCPT: inconclusive; TDP1 block: 4%; Gal4-VP16 FLuc: inconclusive; DT40 TDP1 CPT: 15µM*

Results for COc1ccccc1N1CCN(C(=O)c2ccccc2N(C)S(=O)(=O)c2ccc(C)cc2)CC1 ?
RORg inh: 35%; TDP1 cell noCPT: 16µM*; TDP1 block: 5%; Gal4-VP16 FLuc: 11%; DT40 TDP1 CPT: inconclusive

Results for CCN(CC)CCC(c1cc(OC)c(OC)c(OC)c1)c1c(O)cc(OC)cc1OC (centres undefined) ?
RORg inh: -7%; TDP1 cell noCPT: inconclusive; TDP1 block: 6%; Gal4-VP16 FLuc: -18%; DT40 TDP1 CPT: inconclusive

What do the screens show for `COc1ccccc1NCC(=O)N/N=C/c1sccc1C`?
RORg inh: inconclusive; TDP1 cell noCPT: -23%; TDP1 block: 6%; Gal4-VP16 FLuc: inconclusive; DT40 TDP1 CPT: -12%

High-throughput results (PubChem)
